Source: PubChem
Rows were chosen to be rich in hits. Some 7.3% of all compounds tested hit in one or more screens of this group.
HCV inhibitor: HCV inhibition | Huh7.5.1 HCVcc-Cre infection, luciferase reporter, 44 h | Potency, µM (doses to about 41.8 µM), without a hit: top-dose activity change, negative = inhibition, usual class: inhibitors | hit rate 3.4% among 340,000 | AID 651820; active = well fitted inhibition curve with a large enough effect; inconclusive = small, poorly fitted or top-dose-only effect, or another doubt; inactive = no such curve, though single readings can be large or run the other way; note: potency is the fitted concentration of half-maximal effect
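1,000 cells/well; 4 h culture; + compound; + HCVcc-Cre (~0.5 moi); 44 h; luciferase substrate, RT 15 min; read 15 sec.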
VACV mCherry inh: vaccinia inhibition (mCherry reporter); Vaccinia virus mCherry reporter infection, fluorescence; Potency, µM (doses to about 36.5 µM), without a hit: top-dose activity change, negative = inhibition, hits mostly inhibitors; hit rate 0.63% among 310,000; AID 720579; calls by dose curve; tested in A549 cells; note: potency is the fitted concentration of half-maximal effect; nearly all actives have a fitted effect of over 35% in size
FMDV antiviral: antivirals against foot and mouth disease virus; hit rate 1.2% among 410,000; AID 1159524; FMDV antiviral cell-based qHTS; Potency, µM (titrated, usually from 57.9 µM), for the others: at the highest dose activity change, negative = inhibition, usual class: inhibitors; calls by dose curve; tested in HEK293T cells; note: read-out not given here; potency is the fitted concentration of half-maximal effect; nearly all actives have a fitted effect of over 45% in size
Vaccinia Venus: inhibitors of vaccinia virus (Venus reporter). hit rate 0.46% among 330,000. Vaccinia virus Venus reporter expression, fluorescence. Potency, µM (series often up to 36.5 µM), inactives show at the highest dose activity change, negative = inhibition, hits mostly inhibitors; calls by dose curve; tested in A549 cells; note: potency is the fitted concentration of half-maximal effect; nearly all actives have a fitted effect of over 30% in size
HCMV inh: inhibitors of human cytomegalovirus. HFF cells, HCMV-luciferase reporter, 72 h; active compounds read low. activity change, negative = inhibition, % at 57.5 µM. hit rate 4.5% among 410,000. AID 1259415; in the data active = activity change below about -60%; inconclusive = no clear call, values can overlap the other calls; inactive = above about -39%
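After 16 h attachment at 37C, HFF cells received test compound and HCMV-luciferase (1 PFU/cell); reporter luminescence read 72 h later, data normalized against buffer-only and known inhibitor Salinomycin.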
Active calls of the source: *; i = inactive; ? = inconclusive; / = no result shown; [ ] = dose if it differs, or a comment. % is set by controls: 0 for no effect and ±100 for the full control effect.

SMILES | HCV inhibitor | VACV mCherry inh | FMDV antiviral | Vaccinia Venus | HCMV inh
COc1ccc(NC(=O)c2cc(-c3ccc(C)c(C)c3O)n[nH]2)cc1Cl | 2.5µM* | -28% | ? | -28% | -8
O=C(c1cn(-c2ccccc2)nc1-c1cccs1)N1CCOCC1 | -6% | i | 9% | -6% | 0
COc1ccc(-c2[nH]ncc2/C=C(/C#N)C(=O)NC2CCCCC2)cc1 | 13µM* | -20% | ? | -16% | -34
O=C(OCCNc1nc(-c2ccccc2)nc2ccccc12)c1cccnc1 | ? | / | -22% | / | 5
COC(=O)c1ccc(Cn2cc(/C=C\[N+](=O)[O-])c3ccccc32)o1 | 9% | i | 40µM* | -2% | -16
CC1Cc2cc(S(=O)(=O)CCC(=O)Nc3ccc(F)cc3Cl)ccc2N1C(=O)C1CC1 (configuration not stated) | / | -8% | -24% | -8% | 26
COc1ccc(CC(=O)Nc2cccc(-c3csc(C)n3)c2)cc1 | ? | / | ? | -23% | -14
FC(F)(F)c1ccncc1-c1nnnn1-c1ccc(Cl)cc1 | 11% | i | -26% | -3% | ?
Cc1nc(-c2ccc3c(c2)OCCCO3)cs1 | -15% | i | 16% | -7% | 40
O=C(NCCCc1ccccc1)c1nn(-c2ccccc2F)nc1CO | / | -8% | ? | -16% | -61*
C=CCSc1nnc(COc2ccc(=O)n(-c3ccccc3)n2)n1CC | 18% | -1% | -2% | -13% | -93*
CCc1ccc(-c2cc(C)no2)cc1S(=O)(=O)N1CCN(c2ccc(C(C)=O)cc2)CC1 | 6.3µM* | -14% | ? | -6% | ?
COc1ccc2cc3cc(C(=O)Nc4ccccc4C)oc3nc2c1 | / | -13% | -3% | ? | 12
Cc1ccc(S(=O)(=O)c2nc(-c3ccccc3Cl)oc2N(C)C)cc1 | 20µM* | -8% | 25% | ? | /
COC(=O)c1ccc2c(=O)n(CCCCCC(=O)NC3CCCCC3)c(=O)[nH]c2c1 | / | / | / | / | -22
COc1ccc(NC(=S)Nc2ccc(N(C)C(C)=O)cc2)cc1 | 18% | 3% | -3% | 3% | -98*
CN(C)CCNc1ncnc2c1ncn2[C@H]1CN(Cc2ccc(-c3ccccc3)cc2)C[C@@H](CO)O1 | / | -19% | ? | ? | -31
C/C(=N\NC(=O)c1cccc2ccccc12)c1ccccn1 | 5µM* | ? | -6% | -10% | -96*
COC(=O)c1sc2nc3c(c(-c4cccs4)c2c1N)CCCC3 | ? | -7% | -21% | -16% | ?
CCC(=O)N1CCc2cc(S(=O)(=O)NCCC(=O)Nc3ccc(OC)c(Cl)c3)ccc21 | / | -8%[7.34 µM] | 0% | -9%[7.34 µM] | -14
O=C1C(CSCc2ccccc2)NC(=S)N1c1ccccc1 (configuration not stated) | -18% | / | 28µM* | / | 34
O=C1c2ccccc2C(=O)N1CCCCc1cn(C[C@H]2CC[C@@H]([C@@H]3CC[C@H](Cn4cc(CCCCN5C(=O)c6ccccc6C5=O)nn4)O3)O2)nn1 | ? | -9% | 25µM* | -4% | 12
COC(=O)C1=CN(c2ccc(F)cc2)C(N)=C(C#N)C1c1ccc(-c2ccccc2)cc1 (configuration not stated) | / | ? | 0% | -29% | -13
CN(C)c1ccc(/C=C2\c3ccccc3-c3ccc(N(C)C)cc32)cc1 | / | -13% | / | -4% | /
CC1CCCCC1NC(=O)COC(=O)c1ccc2c(c1Cl)C(=O)c1ccccc1C2=O (configuration not stated) | 25µM* | / | -19% | / | -74*
SMILES | HCV inhibitor | VACV mCherry inh | FMDV antiviral | Vaccinia Venus | HCMV inh
O=C(CN1C(=O)C2CC=CCC2C1=O)Nc1nc(-c2ccc(F)cc2)cs1 (configuration not stated) | ? | / | -25% | / | 15
Nc1c(-c2nc(-c3ccccc3Cl)no2)nnn1-c1ccccc1F | / | 0% | 55% | -10% | 69
O=C(NCc1ccco1)N[C@H]1CC[C@@]23CCCN2C(=O)CCC[C@H]3C1Cc1ccccc1 (some centres not stated) | / | / | / | / | 6
CCCCN(Cc1cccs1)S(=O)(=O)c1cc(-c2cc(C)no2)ccc1C | / | i | -11% | -26% | ?
CC(=O)N1c2ccc(S(=O)(=O)NCC3CCC(C(=O)Nc4ccccc4C)CC3)cc2CC1C (configuration not stated) | / | i | -26% | -27% | 7
COc1cc(OC)c(OC)cc1/C=C1\CCC/C(=C\c2cc(OC)c(OC)cc2OC)C1=O | -27% | -28% | ? | -9% | -90*
COCc1cc(CN2CCCC2)c(O)c2ncccc12 | 2.8µM* | 14µM* | / | ? | -95*
N#Cc1c(N)nc(Sc2ccc(Cl)cc2)c(C#N)c1-c1ccccc1Cl | 11µM* | ? | 28µM* | -29% | -78*
C/C(=N\NC(=O)c1cc2c(s1)CCC(C)C2)c1ccc[nH]1 (configuration not stated) | 1% | / | 52% | / | -16
COc1ccccc1/C=C/c1nc(C#N)c(N2CCN(c3ccccc3)CC2)o1 | / | -10% | -20% | 1% | 3
COc1ccc2cc3c(N)nn(C(=O)Cc4ccc(Cl)cc4)c3nc2c1 | -2% | ? | -3% | -13% | -67*
CCCn1ccc2c(OCC(=O)Nc3ccc(OC)c(OC)c3)cccc2c1=O | / | -9% | ? | -18% | -27
COc1ccc(/C=C(/C(=O)c2cccs2)N2C=CC=CC2=C(C#N)C#N)cc1 | ? | / | -18% | / | -60*
N#CC(C#N)=C(Nc1ccc(F)cc1)SCc1cccc(Br)c1 | 5µM* | ? | 1.8µM* | ? | -99*
COc1ccc(CCNC(=O)c2ccc3c(c2)CCN3S(=O)(=O)c2ccc(C)cc2)cc1 | / | -22% | -27% | -19% | -31
C=CCc1cccc(Cl)c1OCCCNC1CCCC1 | 10µM* | / | -21% | / | 35
CCOC(=O)C1(CCOc2ccccc2)CCN(Cc2ccc(OC)c(COC)c2)CC1 | 11µM* | -6% | ? | -26% | -39
CCOc1cc(CNc2ccc(O)cc2)ccc1OCc1ccc(Cl)cc1 | / | -2% | -18% | -14% | -21
CCOC(=O)C1CCCN(Cc2nc(N)nc(Nc3ccc(OC)cc3)n2)C1 (configuration not stated) | ? | / | ? | / | -34
O=C(Nc1cccnc1Cl)c1ccc(S(=O)(=O)N2CCCCCC2)cc1 | ? | / | -28% | / | -82*
CC1CCc2c(N3CCC(O)CC3)c(F)cc3c(=O)c(C(=O)O)cn1c23 (configuration not stated) | 9% | i | 0% | -20% | 36
COc1cccc(-c2cc(C(F)(F)F)nc(-n3cc(C)cn3)n2)c1 | 10µM* | / | -23% | / | -37
O=C(Nc1cccc(-c2nc3ccccc3o2)c1)C(F)(F)F | / | ? | 32µM* | -19% | -103*
